Measured values published in PubChem BioAssay AID1347084 (National Center for Advancing Translational Sciences (NCATS), 2019).
“And” between values parts separate entries of the source, which are not always exact repeats. Equal entries are not always repeated. Inconclusive results are not listed. A number with no mark means an inactive call. The source made the active and inactive calls. The call rests on the fitted dose curve.

Assay: qHTS for Inhibitors of the Functional Ribonucleoprotein Complex (vRNP) of Lymphocytic Choriomeningitis Arenaviruses (LCMV): LCMV Confirmatory Screen - GLuc reporter signal
Details: LCMV minigenome vRNP, Gaussia luciferase reporter; series mostly up to 53.9 µM; activity change, negative = inhibition: at the top concentration

Structure (SMILES) | Potency | activity change, negative = inhibition
CC1=C(C)C(=O)C(CCCCC#CCCCC#CCO)=C(C)C1=O | 19.3 µM (active) | –
COc1cccc(-c2ccc(NC(=O)C3=C(C(=O)O)CCC3)c(F)c2)c1 | 3.85 µM (active) | –
Cc1ccccc1-n1c(Cn2nc(-c3cccc(O)c3)c3c(N)ncnc32)nc2cccc(C)c2c1=O | 30.6 µM (active) | –
CCOC(=O)OCC/C(SC(=O)OCC)=C(\C)N(C=O)Cc1cnc(C)nc1N | – | -12.6%
COCCOC(=O)C1=C(C)NC(C)=C(C(=O)OC/C=C/c2ccccc2)C1c1cccc([N+](=O)[O-])c1 (configuration not stated) | 21.7 µM (active) | –
FC(F)(F)c1ccc(C=Cc2nc(COc3ccc(CCCCn4ccnn4)cc3)co2)cc1 | 0.0153 µM (active) | –
O=C(Nc1ccc([N+](=O)[O-])cc1Cl)c1cc(Cl)ccc1O | 0.863 µM (active) | –
CC(C)(C)C1CCC(CC2=C(O)c3ccccc3C(=O)C2=O)CC1 (configuration not stated) | 6.11 µM (active) | –
COc1ccc2c(c1OC)CN1CCc3cc4c(cc3C1C2)OCO4 (configuration not stated) | 24.3 µM (active) | –
Nc1ccc([N+](=O)[O-])cc1O | 62.7 µM (active) | –
CNCCCC1c2ccccc2C=Cc2ccccc21 | 30.6 µM (active) | –
C=C(C)[C@H]1Cc2c(ccc3c2O[C@@H]2COc4cc(OC)c(OC)cc4[C@@H]2C3=O)O1 | 0.0544 µM (active) | –
CC(=O)OCC(=O)[C@@]12N=C(C)O[C@H]1C[C@H]1[C@@H]3CCC4=CC(=O)C=C[C@]4(C)[C@@H]3[C@@H](O)C[C@@]12C | – | 34.7%
N#CC(=C(\N)Sc1ccccc1N)/C(C#N)=C(/N)Sc1ccccc1N | 27.3 µM (active) | –
C=C(C)C1Cc2c(ccc3c2OC2COc4cc(OC)c(OC)cc4C2C3=O)O1 (configuration not stated) | 0.0153 µM (active) | –
CCn1c(-c2nonc2N)nc2cnc(Oc3cccc(NC(=O)c4ccc(OCCN5CCOCC5)cc4)c3)cc21 | 4.32 µM (active) | –
CCCCCC[C@H]1C(=O)O[C@H](C)[C@H](NC(=O)c2cccc(NC=O)c2O)C(=O)O[C@@H](C)[C@@H]1OC(=O)CC(C)C | 0.0343 µM (active) | –
CC12C(=O)OC(=O)C1(C)C1CCC2O1 (configuration not stated) | 9.68 µM (active) | –
CCCCC/C(C=O)=C\c1ccccc1 | – | -14.3%
CC(C)=CCC/C(C)=C/CC/C(C)=C/CC[C@]1(C)CCc2c(C)c(O)c(C)c(C)c2O1 | – | -18.6% [at 6 µM]
Cc1ncc([N+](=O)[O-])n1CC(C)O (configuration not stated) | – | 5.61%
Clc1nccc2c1ccc1ccccc12 | – | -21.7%
Cc1cc2c(C(C)C)c(O)c(O)c(C=O)c2c(O)c1-c1c(C)cc2c(C(C)C)c(O)c(O)c(C=O)c2c1O | 6.11 µM (active) | –
COc1ccc(Cc2nccc3cc(OC)c(OC)cc23)cc1OC | 1.93 µM (active) and 3.43 µM (active) | –
O=C1Cc2cc(CCN3CCN(c4nsc5ccccc45)CC3)c(Cl)cc2N1 | – | -22.9%
CCC[C@H](N[C@@H](C)C(=O)N1[C@@H]2CCCC[C@H]2C[C@H]1C(=O)O)C(=O)OCC | – | -6.4%
Cc1cc(N)c2ccccc2[n+]1CCCCCCCCCC[n+]1c(C)cc(N)c2ccccc21 | 1.09 µM (active) | –
